The results in this text go back to PubChem BioAssay (NCATS).

Inconclusive results are not listed. Activity calls are given as the source filed them. Unless noted, how the calls were made is not given here.

A short description of the first assay: qHTS Assay for Identifying Gametocytocidal Compounds (AID 743244; active means well fitted curve in the direction sought with a large enough effect;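 further: on the % scale 0 is the no-effect control and ±100 the full control effect; actives lower the fluorescent signal which means gametocytes are killed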). The note with it: P. falciparum 3D7 stage III-V gametocytes, alamarBlue, 72 h; max response: stronger effect = lower value. An outline of the steps:
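P. falciparum 3D7 stage III–V gametocytes (20,000 cells/well) were exposed to compounds for 72 h at 37 °C, 5% CO2. AlamarBlue was then added for 24 h; decreased resorufin fluorescence (Ex 525/Em 598 nm) indicated loss of viability.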
For orientation: Quantitative high-throughput screening tests each substance at several concentrations.
Regarding `CCCCCCNC(=O)n1cc(F)c(=O)[nH]c1=O`, the max response is -3.88% (inactive).

In the case of `COCCCOc1cc(C[C@@H](C[C@H](N)[C@@H](O)C[C@H](C(=O)NCC(C)(C)C(N)=O)C(C)C)C(C)C)ccc1OC`, the max response is 13.7% (inactive). On the same count and under the same terms, to `COc1cnc(NS(=O)(=O)c2ccc(N)cc2)nc1` belongs 7.05% (inactive); to `CC(N)C12CC3CC(CC(C3)C1)C2` (stereo not drawn), 26.1% (inactive).

Take `CO[C@@H]1[C@@H](OC(N)=O)[C@@H](O)[C@H](Oc2ccc3c(O)c(NC(=O)c4ccc(O)c(CC=C(C)C)c4)c(=O)oc3c2C)OC1(C)C`: the max response was 1.46% (inactive). On the same count and under the same terms, to `Cn1c(=O)c2c(ncn2CC(O)CO)n(C)c1=O` (stereo not drawn) belongs -1.9% (inactive).

For the compound `O=c1oc2c(O)c(O)cc3c(=O)oc4c(O)c(O)cc1c4c23`, the max response was 10.2% (inactive). Same read-out and setting: under `CCCc1nc(C)c2c(=O)[nH]c(-c3cc(S(=O)(=O)N4CCN(CC)CC4)ccc3OCC)nn12` stands 1.11% (inactive).

Take `Cc1onc(-c2ccccc2Cl)c1C(=O)N[C@@H]1C(=O)N2[C@@H]1SC(C)(C)[C@@H]2C(=O)O`: the max response was -11.3% (inactive). Regarding `CCOCC(O)COc1ccc(NC(=O)CC[S+](C)C)cc1` (stereo not drawn), the max response was 2.79% (inactive). `Nc1ccc(S(=O)(=O)Nc2ccccn2)cc1`: the max response was 3.9% (inactive). As to `O=C(O)c1cccnc1`, the max response was 3.31% (inactive). The same measure, in the same setting: under `COc1c(N2CCNC(C)C2)c(F)cc2c(=O)c(C(=O)O)cn(C3CC3)c12` (stereo not drawn) stands -5.93% (inactive).

As for `COc1ccc(-c2ccc3cc(C(=O)O)ccc3c2)cc1C12CC3CC(CC(C3)C1)C2`, the max response is 23.8% (inactive).

The next assay can be described thus: qHTS profiling of the MIPE4 collection as inhibitors of Plasmodium falciparum (3D7) proliferation (AID 743344).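 Further: scaled between DMSO vehicle wells and 0.29 µM artemisinin as full inhibition.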 The note with it: P. falciparum 3D7 in erythrocytes, SYBR Green DNA fluorescence, 72 h; at 28.5 µM (top of the series) unless noted. The gist of the method: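 Parasite DNA was quantified by SYBR Green I fluorescence (ex 485, em 535 nm) after overnight lysis in saponin/Triton buffer at room temperature. Cultures at 0.3% parasitemia and 2.5% hematocrit were first exposed to compound for 72 h at 37 C; signals were normalised to artemisinin (0.29 uM) and vehicle wells.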
`Oc1c(Cl)cc(Cl)c2cccnc12` displayed a parasite growth, % of DMSO control of 123%. Still for that read-out and setting: to `CN1CCN(c2c(F)cc3c(=O)c(C(=O)O)cn(CCF)c3c2F)CC1` belongs 86.6%; to `COc1cc(NCc2ccc3nc(N)nc(N)c3c2C)cc(OC)c1OC`, 15.9%. On the same count and under the same terms, under `COc1ccc(C(=O)CC(=O)c2ccc(C(C)(C)C)cc2)cc1` stands 9.04%. On the same count and under the same terms, under `CCOc1cc(N)c(Cl)cc1C(=O)NCC1CN(Cc2ccc(F)cc2)CCO1` (stereo not drawn) stands 105%; under `NS(=O)(=O)c1cc2c(cc1Cl)NC(C(Cl)Cl)NS2(=O)=O` (stereo not drawn), 84.2%. For `Cc1cccc(N(C)C(=S)Oc2ccc3ccccc3c2)c1`, the parasite growth, % of DMSO control worked out at 51.5%. On the same count and under the same terms, under `COC(=O)Nc1nc2ccc(S(=O)c3ccccc3)cc2[nH]1` (stereo not drawn) stands 67%. Consider `CN(Cc1cc(Br)cc(Br)c1N)C1CCCCC1`, for which the parasite growth, % of DMSO control stood at 44.4%. Still for that read-out and setting: under `CC(C)(C)NC(=O)[C@H]1CC[C@H]2[C@@H]3CC[C@H]4NC(=O)C=C[C@]4(C)[C@H]3CC[C@]12C` stands 60.2%; under `CCOC(=O)c1ccc(C#Cc2ccc3c(c2)C(C)(C)CCS3)nc1`, 36.2%. The same measure, in the same setting: under `C[C@@H](CN1CC(=O)NC(=O)C1)N1CC(=O)NC(=O)C1` stands 74.5%; under `CCC(=O)O[C@]1(C(=O)SCF)[C@H](C)C[C@H]2[C@@H]3C[C@H](F)C4=CC(=O)C=C[C@]4(C)[C@@]3(F)[C@@H](O)C[C@@]21C`, 47.5%.

Turning to `CC(=O)[C@H]1CC[C@H]2[C@@H]3CC=C4C[C@@H](O)CC[C@]4(C)[C@H]3CC[C@]12C`, the parasite growth, % of DMSO control is 89.9%. Compound `CN(CCOc1ccc(CC2SC(=O)NC2=O)cc1)c1ccccn1` (stereo not drawn) showed a parasite growth, % of DMSO control of 98.7%.

Compound `CCCCc1oc2ccc(NS(C)(=O)=O)cc2c1C(=O)c1ccc(OCCCN(CCCC)CCCC)cc1` had a parasite growth, % of DMSO control of 7.48%.

In turn, `CCCCCCNC(=O)n1cc(F)c(=O)[nH]c1=O` gave a parasite growth, % of DMSO control of 59%.

In turn, `COCCCOc1cc(C[C@@H](C[C@H](N)[C@@H](O)C[C@H](C(=O)NCC(C)(C)C(N)=O)C(C)C)C(C)C)ccc1OC` yielded a parasite growth, % of DMSO control of 40.6%.

In turn, `COc1cnc(NS(=O)(=O)c2ccc(N)cc2)nc1` displayed a parasite growth, % of DMSO control of 87.5%. Same read-out and setting: to `CC(N)C12CC3CC(CC(C3)C1)C2` (stereo not drawn) belongs 76.2%. The same measure, in the same setting: under `CO[C@@H]1[C@@H](OC(N)=O)[C@@H](O)[C@H](Oc2ccc3c(O)c(NC(=O)c4ccc(O)c(CC=C(C)C)c4)c(=O)oc3c2C)OC1(C)C` stands 61%; under `Cn1c(=O)c2c(ncn2CC(O)CO)n(C)c1=O` (stereo not drawn), 85.8%. The same measure, in the same setting: under `O=c1oc2c(O)c(O)cc3c(=O)oc4c(O)c(O)cc1c4c23` stands 4.91%. The compound `CCCc1nc(C)c2c(=O)[nH]c(-c3cc(S(=O)(=O)N4CCN(CC)CC4)ccc3OCC)nn12` registered a parasite growth, % of DMSO control of 6.01%. On the same count and under the same terms, to `Cc1onc(-c2ccccc2Cl)c1C(=O)N[C@@H]1C(=O)N2[C@@H]1SC(C)(C)[C@@H]2C(=O)O` belongs 86.7%; to `CCOCC(O)COc1ccc(NC(=O)CC[S+](C)C)cc1` (stereo not drawn), 84%; to `CNCC[C@H](Oc1cccc2ccccc12)c1cccs1`, 6.18%. On the same count and under the same terms, under `Nc1ccc(S(=O)(=O)Nc2ccccn2)cc1` stands 89.8%; under `CCOC(=O)[C@H](CCc1ccccc1)N[C@H]1CCc2ccccc2N(CC(=O)O)C1=O`, 9.1%.

Consider `C[C@@H](NCCCc1cccc(C(F)(F)F)c1)c1cccc2ccccc12`, for which the parasite growth, % of DMSO control turned out to be 16.2%. Compound `O=C(NCC1CN(c2ccc(N3CCOCC3=O)cc2)C(=O)O1)c1ccc(Cl)s1` (stereo not drawn) displayed a parasite growth, % of DMSO control of 74.4%. Still for that read-out and setting: under `O=C(O)c1cccnc1` stands 91.9%; under `COc1c(N2CCNC(C)C2)c(F)cc2c(=O)c(C(=O)O)cn(C3CC3)c12` (stereo not drawn), 17.5%.

`COc1ccc(-c2ccc3cc(C(=O)O)ccc3c2)cc1C12CC3CC(CC(C3)C1)C2` showed a parasite growth, % of DMSO control of 66.2%.
